The campaign covered roughly 86,000 compounds. About 140 (0.16%) were called active. The entries come from a sample that favours actives as a whole. Values without a mark were called inactive.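 How the source made its calls: active means activation factor of at least 2 for MT1-MMP transcription at 10 µM; inactive means the rest.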

The assay in a line: MT1-MMP promoter reporter activation – cell-based, luciferase luminescence, primary screen (AID 750). The following applies: HT1080 MT1-MMP promoter luciferase reporter, overnight, at 10 µM, active compounds read high.
Regarding `S=C1NC(c2ccccc2)=NCN1c1ccc(Br)cc1`, the activation factor was 1.2.
As for `CCS(=O)(=O)Nc1ccc(C2=NN(S(=O)(=O)c3ccc(F)cc3)C(c3ccco3)C2)cc1` (stereo not given), the figure is 1.1.
As for `COc1ccc(OC)c(-n2nnnc2SCC(=O)Nc2cc(C)ccc2OC)c1`, the activation factor was 1.
Take `CCCCCOC(=O)c1ccc(N2C(=O)C3C4C=CC(C4)C3C2=O)cc1` (stereo not given): the activation factor was 1.2.
For `CC(C)C(OC(=O)c1cccs1)C(=O)NC1CCCCC1` (stereo not given), the activation factor is 1.3.
On to `CCOC(=O)c1ccc2c(c1)nc(C)n2CC`, for which the activation factor is 1.6.
The figure for `CN1CCN(C(=O)Cn2c(C(F)(F)F)nc3ccccc32)CC1` is 1.2; for `Cc1cc(-c2ccccc2)nc(N2CCC(C(=O)NC34CC5CC(CC(C5)C3)C4)CC2)n1` it is 1.3.
The figure for `OC(C#CCN1CCOCC1)(c1ccccc1)C1CCCCC1` (stereo not given) is 1.1; for `CCCCN(CC)CCNC(=O)c1[nH]c(C)c(C(C)=O)c1C` it is 0.9.
Take `O=S(=O)(c1ccc(Br)cc1)n1ccc2ccccc21`: the activation factor is 1.1.
In the case of `O=C(Nc1nnc(SCc2c(Cl)cccc2Cl)s1)C1CCCO1` (stereo not given), the activation factor was 1.2.
Turning to `CCOC(=O)c1[nH]c(C)c(C(=O)OCC(=O)N2c3ccccc3CC2C)c1C` (stereo not given), the activation factor was 1.
Turning to `CCCCc1nc(NCCN)c(C#N)c2c1CSC(C)(C)C2`, the activation factor was 1.4.
Take `Cc1nn(C(C)CC(=O)O)c(C)c1C` (stereo not given): the activation factor is 1.2.
Consider `Cn1nc(C(F)(F)F)c2cc(NC(=O)OCC(C)(C)C)sc21`, for which the activation factor was 1.
Consider `Cc1ccc(-c2csc(NC(=O)Cc3cccs3)n2)cc1C`, for which the activation factor is 1.3.
Regarding `O=c1[nH]c(SCc2ccccc2)nnc1-c1ccccc1`, the activation factor is 1.1.
The figure for `CSc1nc(C)cc(SC(C(C)=O)C(=O)Nc2ccccc2)n1` (stereo not given) is 1.1.
With `CCC(C)(C(=O)NC1CCCCC1)N(C)C(=O)c1ccc2c(c1)OCO2` (stereo not given), the activation factor is 1.
As to `COc1cc(C)c(C(C)C)cc1S(=O)(=O)n1ccnc1`, the activation factor is 1.2.
`Cc1[nH]n(-c2ccc(Cl)cc2)c(=O)c1/C=N/n1c(C)nc2ccccc2c1=O`: the activation factor is 1.
In the case of `O=C(CN1CCN(C(=O)c2ccco2)CC1)Nc1ccc2c(c1)OCO2`, the activation factor is 1.4.
Take `CCOc1ccc(C(=O)NC(C(=O)NCc2ccccn2)C(C)C)cc1` (stereo not given): the activation factor was 1.3.
Regarding `CNC(=S)N1N=C(c2ccccc2)CC1c1ccc(Br)cc1` (stereo not given), the activation factor is 1.3.
With `Cc1ccccc1-n1nc(C)c2cc(C(=O)NC3CC3)sc21`, the activation factor is 1.1.
On to `CN(Cc1nc2ccccc2c(=O)[nH]1)Cc1cc(=O)oc2ccc3ccccc3c12`, for which the activation factor was 1.
As for `CCn1nc(C)c(NC(=O)/C=C/c2ccc(OC)c(COc3ccc(Br)cc3)c2)c1C`, the activation factor was 0.9.
For the molecule `O=C(O)CSCc1ccc(C(=O)O)o1`, the activation factor is 1.2.
Take `Cc1cc(C)n(-c2nc(O)cc(=O)[nH]2)n1`: the activation factor was 1.
`CC(C)C[C@@H](N)c1nnc(SCC(=O)c2ccc(Cl)cc2)o1`: the activation factor is 1.1.
Turning to `O=C(NCc1ccccc1Cl)c1csc2c1CCCCC2`, the activation factor is 1.1.
As to `COc1ccccc1NC(=O)CC(NCCN(C)C)C(=O)O` (stereo not given), the activation factor is 1.
As to `CC(N=Cc1nc(-c2ccccc2)oc1O)c1ccccc1` (stereo not given), the activation factor is 1.2.
For `O=C(N/N=C\c1cccc(Br)c1)c1ccccc1-n1cccc1`, the activation factor is 1.4.
For the molecule `Cc1ccc(OCCCC(=O)Nc2ccc(N3CCOCC3)cc2)cc1`, the activation factor is 1.1.
For the molecule `CCCNC(=S)N1CCC(NC(=O)C23CC4CC(CC(C4)C2)C3)CC1`, the activation factor was 1.2.
For `Cc1ccc(S(=O)(=O)Nc2nc(C)cc(-n3nc(C)cc3C)n2)cc1`, the activation factor was 1.
The figure for `CCCc1noc2c1/C(=N\O)CCC2` is 1.1; for `CC(C)CCNC(=O)CC1C(=O)N(Cc2ccccc2)C(C)c2nc3ccccc3n21` (stereo not given) it is 1; for `CC(Nc1nc(N2CCCC2)nc2ccccc12)c1ccccc1` (stereo not given) it is 1.1.
`COc1ccc(CN(C(=O)CSc2nnc(-c3ccc(OC)c(OC)c3)o2)c2ccc(F)cc2)cc1`: the activation factor was 1.2.
On to `O=C(O)c1cc2ccccc2c(=O)s1`, for which the activation factor is 1.1.
Turning to `CCC(C)NC(=O)C1CCCN(C(=O)NC2CCCCC2)C1` (stereo not given), the activation factor was 1.2.
For `CC1CCN(C(=O)CN(c2ccc(Oc3ccccc3)cc2)S(C)(=O)=O)CC1`, the activation factor was 1.
Consider `CC1CC(C)CN(CC(=O)N2c3ccccc3CCc3ccccc32)C1` (stereo not given), for which the activation factor was 1.1.
Consider `Cc1cnc(NC(=O)CSc2nnc(C)s2)s1`, for which the activation factor is 1.
As for `COc1ccc(-c2oc(/N=C/N3CCCC3)c(C#N)c2-c2ccc(OC)cc2)cc1`, the activation factor was 1.1.
With `COc1ccc(C(=O)NN(C)c2nc(-c3ccccc3)cc(C)c2S(C)(=O)=O)cc1`, the activation factor is 1.1.
As to `CCOC(=O)c1ccccc1NS(=O)(=O)c1ccc(OC)cc1`, the activation factor was 1.
Turning to `Cc1cc2nc(SCCN3CCOCC3)[nH]c2cc1C`, the activation factor was 2 (active).
As for `Cc1ccc(S(=O)(=O)NCCN2CCOCC2)cc1C`, the figure is 1.1; as for `COc1ccccc1NC(=O)C1CCCN(c2cc(C)nc3ncnn23)C1` (stereo not given), 1.1; as for `COc1ccc(C(CC(=O)O)NC(=O)Cc2ccccc2)cc1` (stereo not given), 1.2.
Regarding `N#Cc1ccc(C=NC(c2ccccc2)c2ccccc2)cc1`, the activation factor is 1.2.
In the case of `Cc1ccc(CNC(=O)COc2ccc(S(=O)(=O)NC(C)C)cc2)cc1`, the activation factor is 1.1.
Take `C=CCn1c(SCc2c(C)noc2C)nc2sc3c(c2c1=O)CCC(C)C3` (stereo not given): the activation factor was 0.6.
As for `c1ccc(CCn2nnnc2CN2CCN(C3CCCC3)CC2)cc1`, the figure is 1.1; as for `COc1ccc(N2CCN(C(=O)CNC(=O)c3ccc(C(C)(C)C)cc3)CC2)cc1`, 1.1; as for `CC(C)CCSc1ncnc2c1oc1nc3c(cc12)COC(C)(C)C3`, 1.1.
Consider `O=C(OC1CCCCC1=O)c1cccc(S(=O)(=O)NCc2ccccc2)c1` (stereo not given), for which the activation factor was 1.2.
In the case of `CC1CN(S(=O)(=O)c2ccccc2)C(C)CN1S(=O)(=O)c1ccccc1` (stereo not given), the activation factor is 1.3.
The figure for `Cc1ccc(C(=O)N2CCCC2)c(F)c1F` is 1.2; for `COC(=O)[C@@]1(Cc2ccccc2)C=C[C@@H](C)N1` it is 1.2.
Take `O=C(Cc1ccc(-n2c(=O)[nH]c3ccccc3c2=O)cc1)N1CCN(c2cccc(Cl)c2)CC1`: the activation factor was 1.
The figure for `COC(=O)[C@H](Cc1ccccc1)NC(=O)[C@@H]1C[C@H]1[C@@H](NC(=O)OCc1ccccc1)c1ccccc1` is 1.1.
As to `O=C1C2N=NN(CC(=O)N3N=C(c4cccc5ccccc45)CC3c3ccccc3)C2C(=O)N1c1ccccc1` (stereo not given), the activation factor was 1.2.
Turning to `CC1=NN(/C(=N\c2nnc(C)s2)Nc2ccccc2)[C@H](c2ccc(C)cc2)S1`, the activation factor was 1.1.
On to `CC/S(CC1CC1(Cl)Cl)=N\S(=O)(=O)c1ccc(C)cc1` (stereo not given), for which the activation factor was 1.
Regarding `O=C1CCCc2nn(-c3ccccc3)nc21`, the activation factor was 1.5.
Regarding `CC1=NN(C(C)C)C(=O)C1`, the activation factor is 1.2.
With `Cc1cc(Oc2ccccc2)nc(N2CCOCC2)n1`, the activation factor is 1.1.
As to `CC1=CC(C)(C)NC(=S)N1c1ccccc1`, the activation factor was 1.1.
The figure for `Cn1c(=N)n(CC(O)c2ccccc2)c2ccccc21` (stereo not given) is 1.5; for `CCOC(=O)Nc1sc(C(=O)N(C)C)c(C)c1C(=O)OCC` it is 1.
Regarding `CCN(CC(=O)NC1CCS(=O)(=O)C1)c1nc(-c2cccnc2)nc2ccccc12` (stereo not given), the activation factor was 1.1.
The figure for `CN(C)S(=O)(=O)c1ccc(NC(=O)COC(=O)c2n[nH]c3ccccc23)cc1` is 1.3.
In the case of `c1ccc2[nH]c(NCCN3CCOCC3)nc2c1`, the activation factor is 1.1.
As for `COc1ccc(C(=O)Nc2ccc(S(=O)(=O)NC(C)C)cc2)cc1`, the activation factor was 1.1.
For `Cc1cc(C)n(-c2c(F)c(F)c(COC(=O)c3ccccc3)c(F)c2F)n1`, the activation factor is 1.1.
For `COc1ccc(C)cc1S(=O)(=O)Nc1cccc(Cl)c1Cl`, the activation factor was 1.1.
As to `CCCCCCSc1nsc(N)n1`, the activation factor is 1.4.
In the case of `C=C(C)CNC(=S)/N=c1\scc(C)n1CC`, the activation factor is 1.3.
As for `Cc1noc(NS(=O)(=O)c2ccc(N/C=C/C(=O)c3ccccc3)cc2)c1C`, the figure is 1.3; as for `Cn1c(SCC(=O)NC2CCCCC2)nnc1-c1cc2ccccc2o1`, 1.4; as for `CCN(CC)C(=O)CSc1nc2ccccc2n1CC(=O)N1CCN(c2ccccc2OC)CC1`, 1.1.
For the molecule `O=C(CCc1ccccc1)NCC#CC(O)c1ccc(Br)cc1` (stereo not given), the activation factor was 1.2.
`O=C(/C=C/c1ccc(Cl)cc1Cl)c1cccnc1`: the activation factor is 1.
On to `CC1(C)Cc2cccc(OCC(N)=O)c2O1`, for which the activation factor is 1.2.
As for `Cc1ccc(N(Cc2ccc(C(=O)Nc3ccccc3C(=O)NCc3ccco3)cc2)S(C)(=O)=O)cc1C`, the activation factor is 1.1.
On to `COc1ccc(C2=NOC3(CC(=O)N(c4ccc(C)cc4)C3=O)C2)cc1` (stereo not given), for which the activation factor was 1.2.
As for `COc1ccc(C2=NOC3(CC(=O)N(c4ccc(Cl)cc4)C3=O)C2)c(OC)c1` (stereo not given), the figure is 1; as for `CCOc1ccc(NC(=O)CN(C)CC(=O)Nc2cccc(Cl)c2C)cc1OCC`, 0.9.
In the case of `CCN1CCN(C(=O)c2cc3cc4ccc(OC)cc4nc3s2)CC1`, the activation factor was 1.3.
As for `CCOCN(C(=O)Cn1c(C(C)O)nc2ccccc21)c1c(C)cccc1CC` (stereo not given), the activation factor is 1.2.
The figure for `COC(=O)C1=C(C)N=C2SC(C)C(=O)N2C1/C=C/c1ccccc1` (stereo not given) is 1.1; for `CCn1c(SCC(=O)Nc2nc(C)cs2)nnc1C(C)NC(=O)c1ccccc1` (stereo not given) it is 1.3.
`OC(CN=c1sc2ccccc2n1CC(O)COc1ccccc1)COc1ccccc1` (stereo not given): the activation factor was 1.4.
With `COc1ccc(NC(=O)CCN2CCCC2)c(OC)c1`, the activation factor was 1.2.
For the molecule `Cc1cccc(C(=O)N2CCCN(C(=O)c3cccc(C)c3)CC2)c1`, the activation factor was 1.

These data come from PubChem BioAssay AID750 (Sanford-Burnham Center for Chemical Genomics, 2007).
